Several values for one entry are separate records, joined by “and”; a condition that tells them apart may be missing. Identical values can stand only once. Screen size: about 5,500 compounds; about 2,000 (36%) were called active. Not shown: some 18% with an inconclusive outcome. No stated cut-off is given here; in the data, active means normalized growth mostly below about 0.91 (no sharp cut-off); inconclusive means no clear call, values can overlap the other calls; inactive means mostly above about 0.92. The list shows a part of the results.
Experiment: chemical genetic growth profiling, strain panel (AID 1159580);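 further: tested at 20 µM; growth read once vehicle control cultures reached saturation at 30 °C; 1 = growth at the plate median or of vehicle wells; lower values mean less growth of the strain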
Conditions: S. cerevisiae deletion strains, growth OD

Measured: normalized growth

O=C(O)C1=CCCNC1
inactive: locus YAL021C, strain ccr4, active compounds read low 1.02 | locus YAL026C, strain drs2, active compounds read low 0.991 | locus YAL030W, strain snc1, active compounds read low 0.999 | locus YBL061C, strain skt5, active compounds read low 0.993 | locus YBR009C, strain hhf1, active compounds read low 1.04 | locus YBR021W, strain FUR4, active compounds read low 1.02 | locus YBR023C, strain chs3, active compounds read low 1.01 | locus YBR171W, strain sec66, active compounds read low 0.985 | locus YBR229C, strain ROT2, active compounds read low 1 | locus YBR231C, strain swc5, active compounds read low 0.981 | locus YBR279W, strain paf1, active compounds read low 0.988 | locus YCL011C, strain gbp2, active compounds read low 1.01 | locus YCL016C, strain dcc1, active compounds read low 1.02 | locus YCL029C, strain bik1, active compounds read low 0.974 | locus YCL061C, strain MRC1 (second series), active compounds read low 1.01 | locus YCL069W, strain vba3, active compounds read low 1 | locus YCR088W, strain abp1, active compounds read low 0.989 | locus YDL005C, strain med2, active compounds read low 0.978 | locus YDL035C, strain GPR1, active compounds read low 0.99 | locus YDL040C, strain nat1, active compounds read low 0.989 | locus YDL074C, strain BRE1, active compounds read low 0.984 | locus YDL101C, strain DUN1, active compounds read low 1.01 | locus YDL185W, strain tfp1, active compounds read low 0.968 | locus YDL192W, strain arf1, active compounds read low 0.973 | locus YDR001C, strain nth1, active compounds read low 0.99 | locus YDR069C, strain doa4, active compounds read low 0.999 | locus YDR101C, strain arx1, active compounds read low 0.979 | locus YDR137W, strain rgp1, active compounds read low 1.01 | locus YDR159W, strain sac3, active compounds read low 0.96 | locus YDR162C, strain NBP2, active compounds read low 1.04 | locus YDR195W, strain ref2 0.959 | locus YDR297W, strain sur2, active compounds read low 1 | locus YDR318W, strain mcm21, active compounds read low 0.995 | locus YDR334W, strain swr1, active compounds read low 0.979 | locus YDR335W, strain msn5, active compounds read low 0.995 | locus YDR363W, strain ESC2, active compounds read low 1.01 | locus YDR388W, active compounds read low 0.989 | locus YDR392W, strain spt3, active compounds read low 0.941 | locus YDR502C, strain sam2, active compounds read low 0.987 | locus YEL003W, strain gim4, active compounds read low 0.989 | locus YEL037C, strain rad23, active compounds read low 0.989 | locus YEL061C, strain CIN8 (second series), active compounds read low 0.987 | locus YEL061C, strain CIN8, active compounds read low 0.998 | locus YER002W, strain NOP16, active compounds read low 0.91 | locus YER015W, strain faa2, active compounds read low 0.984 | locus YER016W, strain bim1, active compounds read low 0.995 | locus YER110C, active compounds read low 0.965 | locus YER111C, strain swi4, active compounds read low 0.981 | locus YER155C, strain BEM2 (second series), active compounds read low 0.959 | locus YER155C, strain BEM2, active compounds read low 0.985 | locus YER167W, strain BCK2, active compounds read low 0.991 | locus YFR010W, strain ubp6, active compounds read low 0.973 | locus YGL078C, strain dbp3, active compounds read low 1.01 | locus YGL086W, strain mad1, active compounds read low 0.98 | locus YGL167C, strain pmr1, active compounds read low 0.99 | locus YGL173C, strain kem1, active compounds read low 0.99 | locus YGL227W, strain vid30, active compounds read low 0.989 | locus YGL240W, strain doc1, active compounds read low 0.986 | locus YGL248W, strain PDE1, active compounds read low 1.02 | locus YGL253W, strain hxk2, active compounds read low 0.981 | locus YGR135W, strain pre9, active compounds read low 0.997 | locus YGR229C, strain SMI1, active compounds read low 1.02 | locus YGR252W, strain gcn5, active compounds read low 1.15 | locus YHR013C, strain ard1, active compounds read low 0.979 | locus YHR027C, strain rpn1, active compounds read low 0.993 | locus YHR030C, strain SLT2, active compounds read low 0.985 and 1.04 | locus YHR079C, strain IRE1 (second series), active compounds read low 0.974 | locus YHR079C, strain IRE1, active compounds read low 1.04 | locus YHR094C, strain hxt1, active compounds read low 0.981 | locus YHR129C, strain ARP1, active compounds read low 0.992 | locus YHR142W, strain chs7, active compounds read low 1.02 | locus YHR200W, strain rpn10, active compounds read low 0.984 | locus YIL066C, strain RNR3, active compounds read low 1.01 | locus YIL073C, strain SPO22, active compounds read low 0.943 | locus YIL125W, strain kgd1, active compounds read low 0.987 | locus YIR030C, strain dcg1, active compounds read low 0.987 | locus YJL092W, strain hpr5, active compounds read low 0.991 | locus YJL095W, strain BCK1 (second series), active compounds read low 1 | locus YJL095W, strain BCK1, active compounds read low 1.05 | locus YJL115W, strain asf1, active compounds read low 0.985 | locus YJL129C, strain trk1, active compounds read low 0.99 | locus YJL134W, strain LCB3, active compounds read low 0.991 | locus YJL154C, strain vps35, active compounds read low 0.98 | locus YJL164C, strain tpk1, active compounds read low 1.02 | locus YJL166W, strain qcr8, active compounds read low 1.01 | locus YJL168C, strain set2, active compounds read low 0.993 | locus YJL187C, strain SWE1 (second series), active compounds read low 1.02 | locus YJR043C, strain POL32, active compounds read low 1.01 | locus YJR066W, strain TOR1, active compounds read low 0.997 | locus YJR075W, strain HOC1, active compounds read low 1.01 and 1 | locus YKL009W, strain mrt4, active compounds read low 0.961 | locus YKL068W, active compounds read low 1 | locus YKL085W, strain MDH1 (second series), active compounds read low 0.973 | locus YKL085W, strain MDH1, active compounds read low 0.973 | locus YKL160W, strain elf1, active compounds read low 1 | locus YKL190W, strain CNB1, active compounds read low 0.997 | locus YKR001C, strain vps1, active compounds read low 0.999 | locus YKR026C, strain gcn3, active compounds read low 0.981 | locus YKR091W, strain srl3, active compounds read low 0.995 | locus YLL001W, strain dnm1, active compounds read low 0.993 | locus YLL026W, active compounds read low 0.994 | locus YLL041C, strain sdh2, active compounds read low 0.987 | locus YLR027C, strain aat2, active compounds read low 0.969 | locus YLR039C, strain RIC1, active compounds read low 0.963 | locus YLR058C, strain SHM2, active compounds read low 1.01 | locus YLR102C, strain apc9, active compounds read low 0.97 | locus YLR113W, strain HOG1, active compounds read low 1.02 | locus YLR221C, strain rsa3, active compounds read low 0.96 | locus YLR258W, strain gsy2, active compounds read low 1.02 | locus YLR262C, strain YPT6 (second series), active compounds read low 1.01 | locus YLR262C, strain YPT6, active compounds read low 0.999 | locus YLR268W, strain sec22, active compounds read low 0.975 | locus YLR320W, strain mms22, active compounds read low 0.963 | locus YLR330W, strain CHS5, active compounds read low 0.984 | locus YLR342W, strain FKS1 (second series), active compounds read low 0.987 | locus YLR342W, strain FKS1, active compounds read low 0.983 | locus YLR357W, strain rsc2, active compounds read low 0.969 | locus YLR370C, strain arc18, active compounds read low 0.998 | locus YLR371W, strain rom2, active compounds read low 0.977 | locus YLR384C, strain iki3, active compounds read low 0.973 | locus YLR418C, strain cdc73, active compounds read low 1.04 | locus YML016C, strain PPZ1, active compounds read low 0.995 | locus YML032C, strain rad52, active compounds read low 0.989 | locus YML120C, strain ndi1, active compounds read low 1.01 | locus YML124C, strain tub3, active compounds read low 1.01 | locus YMR058W, strain fet3, active compounds read low 0.992 | locus YMR078C, strain ctf18, active compounds read low 0.974 | locus YMR125W, strain sto1, active compounds read low 1.01 | locus YMR129W, active compounds read low 0.992 | locus YMR205C, strain PFK2, active compounds read low 1.01 | locus YMR223W, strain ubp8, active compounds read low 1 | locus YMR231W, strain pep5, active compounds read low 0.985 | locus YMR263W, strain SAP30, active compounds read low 1 and 1.01 | locus YMR307W, strain GAS1, active compounds read low 1.12 | locus YNL067W, strain RPL9B, active compounds read low 1.03 | locus YNL071W, strain lat1, active compounds read low 1 | locus YNL153C, strain GIM3, active compounds read low 1.04 and 1.02 | locus YNL175C, strain NOP13, active compounds read low 1 | locus YNL183C, strain NPR1, active compounds read low 1.01 | locus YNL197C, strain WHI3, active compounds read low 0.915 | locus YNL209W, strain ssb2, active compounds read low 1.01 | locus YNL224C, strain SQS1, active compounds read low 1 | locus YNL233W, strain BNI4, active compounds read low 1.02 | locus YNL248C, strain rpa49, active compounds read low 0.965 | locus YNL250W, strain rad50, active compounds read low 0.978 | locus YNL271C, strain bni1, active compounds read low 0.994 | locus YNL298W, strain CLA4, active compounds read low 0.987 | locus YNL307C, strain MCK1, active compounds read low 0.992 | locus YNL322C, strain KRE1 (second series), active compounds read low 1 | locus YNL322C, strain KRE1, active compounds read low 1.01 | locus YNR049C, strain mso1, active compounds read low 0.976 | locus YNR052C, strain pop2, active compounds read low 1.01 | locus YOL006C, strain TOP1, active compounds read low 0.976 | locus YOL012C, strain htz1 1.03 | locus YOL147C, strain pex11, active compounds read low 0.984 | locus YOR001W, strain rrp6, active compounds read low 0.943 | locus YOR061W, strain CKA2, active compounds read low 0.992 | locus YOR069W, strain VPS5, active compounds read low 0.989 | locus YOR070C, strain gyp1, active compounds read low 0.982 | locus YOR080W, strain dia2, active compounds read low 0.987 | locus YOR083W, strain WHI5 (second series), active compounds read low 1.03 | locus YOR083W, strain WHI5, active compounds read low 1.01 | locus YOR106W, strain vam3, active compounds read low 1.01 | locus YOR136W, strain idh2, active compounds read low 0.984 | locus YOR144C, strain elg1, active compounds read low 0.988 | locus YOR184W, strain ser1, active compounds read low 0.97 | locus YOR231W, strain MKK1, active compounds read low 1.05 | locus YOR265W, strain rbl2, active compounds read low 0.992 | locus YOR270C, strain vph1, active compounds read low 0.976 | locus YOR290C, strain snf2, active compounds read low 0.985 | locus YOR316C, strain cot1, active compounds read low 0.98 | locus YPL051W, strain arl3, active compounds read low 0.981 | locus YPL055C, strain LGE1, active compounds read low 1.01 | locus YPL078C, strain atp4, active compounds read low 1.01 | locus YPL106C, strain sse1, active compounds read low 1.01 | locus YPL240C, strain hsp82, active compounds read low 0.992 | locus YPL256C, strain CLN2, active compounds read low 1.03 | locus YPR119W, strain clb2, active compounds read low 0.973 | locus YPR141C, strain kar3, active compounds read low 0.983 | locus YPR163C, strain tif3, active compounds read low 0.983 | locus YPR167C, strain met16, active compounds read low 0.958 | strain wtn01, active compounds read low 0.985

Reference: PubChem BioAssay AID1159580 (chemical genetic matrix, 2015)
